Pf growth 48h: inhibits P. falciparum growth in the first generation, 48 h. P. falciparum luciferase growth in erythrocytes, 48 h. actives 5.9% (n = 310,000). Potency, µM (series often up to 28.7 µM), without a hit: at the highest dose activity change, negative = inhibition, hits mostly inhibitors; active = well fitted inhibition curve with a large enough effect; inconclusive = small, poorly fitted or top-dose-only effect, or another doubt; inactive = no such curve, though single readings can be large or run the other way; also: % is scaled to controls: 0 for no effect and ±100 for the full control effect
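Compounds are pin-transferred into medium, infected erythrocytes (2% hematocrit, 0.1% parasitemia final) are added, and plates sit one parasite generation at 37 C in 5% CO2. Detection reagent is then added and luminescence measured.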
NS1 function inh: influenza NS1 inhibition | Potency, µM (doses to about 46.1 µM), without a hit: at the highest dose activity, positive = more growth | actives 0.4% (n = 270,000); also: actives are rising curves; nearly all actives have a fitted effect of over 50% in size
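Growth recovery, yeast-based: influenza A NS1 expressed in S. cerevisiae causes slow growth, and suppressors are detected by OD600. The parent strain without NS1 is used as positive control.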
Pf growth 96h: inhibits malaria parasite growth, 96 h. P. falciparum luciferase reporter growth, 96 h. Potency, µM (series often up to 28.7 µM), for the others: top-dose activity change, negative = inhibition, actives largely listed as inhibitors. actives 6.9% (n = 320,000); active = well fitted inhibition curve with a large enough effect; inconclusive = small, poorly fitted or top-dose-only effect, or another doubt; inactive = no such curve, though single readings can be large or run the other way; also: % is scaled to controls: 0 for no effect and ±100 for the full control effect
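96 h incubation, 37 C, 5% CO2, of luciferase-reporter P. falciparum-infected RBCs (2% hematocrit, 0.05% parasitemia final) with test compounds; endpoint luminescence.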
SARS PLP yeast: blocks SARS-CoV papain-like protease in a yeast assay. S. cerevisiae expressing SARS-CoV PLpro, growth rescue. Potency, µM (highest dose often 32.9 µM), without a hit: top-dose activity, positive = growth rescue, hits mostly activators. actives 0.19% (n = 330,000); also: 0% is about no effect; nearly all actives have a fitted effect of over 55% in size
Starred values were filed as active, the others as inactive; ? = inconclusive; . = no result given; ! = not active in a repeat; [ ] = remark or other dose. Only some compounds are listed: those with a hit (about 10% of all), similar ones and a draw of the others. Unless noted, calls follow the shape of the full dose curve. Potency is read from the fitted curve at half-maximal effect.

SMILES | Pf growth 48h | NS1 function inh | Pf growth 96h | SARS PLP yeast
CCCn1c(=S)[nH]c2cc(C(=O)N3CCN(C4CCCCC4)CC3)ccc2c1=O | 0.4% | -9.2% | 10.4µM* | 1.0%
O=C(O)c1cc(S(=O)(=O)NCCOc2ccccc2)ccc1Cl | . | . | . | 2.8%
CCc1ccccc1OCC(=O)Nc1ccc(F)c(S(=O)(=O)N2CCOCC2)c1 | ? | . | 13.1µM* | 1.4%
COc1ccc(C(=O)NCCN2CCOCC2)c(OC)c1OC | 8.2% | 5.2% | 23.8% | 1.0%
Cc1ccc(S(=O)(=O)N(CCC(=O)NCc2ccc(S(N)(=O)=O)cc2)c2ccccc2)cc1 | 5.0% | . | ? | 2.9%
NC(N)=Nc1nc2ccc([N+](=O)[O-])cc2[nH]1 | 8.28µM* | -3.5% | 4.15µM* | 0.5%
O=C(Nc1ccon1)c1ccc(S(=O)(=O)N2CCCCCC2)cc1 | 9.28µM* | ? | ? | 3.2%
CCOC(=O)c1ccc2c(c1)nc(SCC(=O)N1CCCCC1)n2CC | 0.0% | -10.5% | 11.7µM* | -11.0%
CCOc1ccc(N(CC(=O)NC2CCCCC2)C(=O)CCC(=O)Nc2nccs2)cc1 | 7.38µM* | 4.9% | -16.4% | 1.4%
Cn1c(=O)c(=O)n(C)c2cc(S(=O)(=O)N3CCN(C4CCCCC4)CC3)ccc21 | . | 5.2% | 8.28µM* | 5.0%
O=[N+]([O-])c1ccc2c(OCc3nnc(-c4ccccc4Br)o3)ncnc2c1 | ? | -6.0% | 9.28µM* | -0.4%
Cc1cnc(C(=O)OCC(=O)Nc2ccc(Cl)cc2)cn1 | 0.3% | -12.1% | -29.0% | -0.1%
Cc1cccc(CCNC(=O)C2CCCN(c3ncnc4c3nc3n4CCCCC3)C2)c1 (stereo unspecified) | ? | -13.2% | 11.7µM* | 2.9%
CCc1nn(CC(=O)NCCCN2CCOCC2)c(=O)c2cc3cc(F)ccc3n12 | -2.6% | -7.0% | ? | 2.9%
O=c1cc2c(nn1Cc1c(Cl)cccc1Cl)-c1ccccc1CC2 | . | -1.3% | 5.22µM* | -11.1%
COc1ccccc1CNC(=O)c1ccc(-c2ccccc2)cc1 | -1.1% | 8.6% | ? | 15.7%
CC(=O)N(C)c1ccc(OCC(O)CN(c2ccccc2C)S(=O)(=O)c2ccc(C)cc2)cc1 (stereo unspecified) | 13.1µM* | -19.3% | 2.94µM* | 3.6%
CCc1ccc(NC(=O)c2cnc(N3CCN(c4ccccn4)CC3)c3ccccc23)cc1 | ? | . | 13.1µM* | -1.6%
CCOC(=O)N1CCc2c(sc3nc(SC(C)C)n(N)c(=O)c23)C1 | ? | 9.8% | 11.7µM* | -2.8%
CC(NCc1ccc(S(N)(=O)=O)cc1)C(=O)N1CCc2ccccc21 (stereo unspecified) | 31.9% | 14.3% | 7.5% | 2.0%
COc1ccccc1CN1CCNC(=O)C1CC(=O)NCC1CCOCC1 (stereo unspecified) | -0.8% | 11.5% | 9.28µM* | 1.6%
COc1cc(/C=C/C(=O)Nc2cc(C(F)(F)F)ccc2Cl)cc(OC)c1OC | 10.4µM* | -0.4% | 2.62µM* | -20.6%
Cc1nn(C)c(C)c1NC(=S)Nc1ccc(S(=O)(=O)Nc2ncccn2)cc1 | -3.5% | -1.6% | -18.6% | 1.0%
CCCc1nnc2c(N(C)S(=O)(=O)c3ccc(C)cc3)nc3ccccc3n12 | ? | 10.4% | 13.1µM* | 17.5%
Cc1ccccc1CNS(=O)(=O)c1csc(C(N)=O)c1 | -27.4% | 6.3% | 6.57µM* | 2.8%
SMILES | Pf growth 48h | NS1 function inh | Pf growth 96h | SARS PLP yeast
COc1ccc(C2CC(=O)c3cnc(NC(=O)c4cccc(OC)c4)nc3C2)cc1 (stereo unspecified) | ? | -49.9% | ? | 10.1%
Cc1ccc2nc(N(CCCN(C)C)C(=O)c3ccc4c(c3)CCCC4)sc2c1 | 10.4µM* | 5.1% | 1.85µM* | 9.1%
COc1ccc2c(c1)OC[C@H]1[C@H]2N2C(=O)c3cc(Br)ccc3NC(=O)[C@@]2(C)[C@H]1c1ccccc1 | 1.65µM* | . | 5.22µM* | 0.8%
CN(C)C(=O)CCc1ccc2c3c([nH]c2c1)[C@]1(C)[C@@H](C(=O)N2CCCCC2)C[C@H](CC(=O)NCC24CC5CC(CC(C5)C2)C4)C(=O)N1CC3 | . | . | . | -19.8%
CCC(C)(C)n1nnnc1C(c1cccnc1)N1CCN(c2cccc(C(F)(F)F)c2)CC1 (stereo unspecified) | 9.28µM* | -116.4% | -0.1% | -29.8%
Cc1ccc(S(=O)(=O)Nc2ccccc2C(=O)NCC2CCCO2)cc1 (stereo unspecified) | 19.4% | -6.2% | ? | 1.5%
COc1cc(NC(=O)c2ccccc2OCc2ccccc2)cc(OC)c1OC | 9.28µM* | -76.4% | -19.0% | -11.8%
Cc1oc2c(c(C)cc3oc(=O)c(CC(=O)N[C@@H](CCCNC(N)=O)C(=O)O)c(C)c32)c1C | 55.0% | 14.3% | -16.9% | 1.5%
Cc1ccc(NC(=O)c2cc(-c3ccc(C)o3)nc3ccccc23)cc1 | ? | 16.8% | -32.3% | -0.5%
O=C(Nc1nccs1)C1CCCN1S(=O)(=O)c1ccc(Cl)cc1 (stereo unspecified) | -14.6% | 2.7% | 58.1% | 3.8%
CN1CCc2c(sc3nc(SCC(=O)N4CCCCC4)n(-c4ccccc4)c(=O)c23)C1 | 11.7µM* | 25.0% | 3.29µM* | -0.9%
COc1cc2c(c3oc(=O)cc(CC(=O)O)c13)CCC(C)(C)O2 | ? | -9.3% | 5.22µM* | 0.6%
Cc1ccc([N+](=O)[O-])cc1NC(=O)CN(C(=O)c1ccc(Cl)cc1)C1CCCCC1 | ? | -55.0% | 8.9% | -8.2%
Cc1ccc(NC(=O)CCNC(=O)c2ccccc2Cl)cc1S(=O)(=O)N1CCOCC1 | -5.1% | . | ? | 5.4%
Cc1cc(C(=O)Nc2cnn(Cc3ccc(Cl)cc3Cl)c2)no1 | 4.15µM* | -10.8% | 86.2% | -12.6%
O=C(NC1=C(NC2CCS(=O)(=O)C2)C(=O)c2ccccc2C1=O)c1ccccc1 (stereo unspecified) | 1.65µM* | -8.0% | ? | -3.2%
Cc1c(C(=O)NC(C)C)sc2ncn(CC(=O)N3CCC(C)CC3)c(=O)c12 | 7.7% | -3.6% | . | -4.3%
N=C1c2ccccc2CN1c1ccc(F)c([N+](=O)[O-])c1 | 11.7µM* | -1.7% | ? | -0.1%
CCCCCCCCOC(=O)C[N+](C)(C)C/C=C(/C)Cl | 2.62µM* | -0.6% | 4.15µM* | -25.0%
N#Cc1cccc(S(=O)(=O)NCC(=O)OCC(=O)c2ccc[nH]2)c1 | -9.9% | . | 68.8% | 0.4%
Cc1ccc(CC2C(=O)N(c3ccccc3)C(=O)C2C)cc1 (stereo unspecified) | 20.7% | -13.3% | -23.4% | 3.4%
CCCCN(C(=O)C1=CC=CN2CCS(=O)(=O)N=C12)c1ccccc1 | ? | . | -10.4% | -0.6%
Cc1ccc(CN(C(=O)c2cc(=O)c3cc(Cl)c(C)cc3o2)C2CCS(=O)(=O)C2)cc1 (stereo unspecified) | ? | 9.3% | 4.65µM* | 4.4%
Cc1ccc(CCCC(=O)O)cc1C | . | -6.2% | . | .
Cc1ccc(C(=O)NCC(=O)N2CCC(Cc3ccccc3)CC2)cc1 | 30.2% | -50.3% | ? | 2.3%
CC(C)Sc1nc2ccccc2c(=O)[nH]1 | . | 0.8% | -9.9% | 5.7%
CN(C)S(=O)(=O)c1cccc(C(=O)Nc2ccc(N3CCOCC3)cc2)c1 | 1.4% | 9.6% | 19.7% | 0.2%

High-throughput results (PubChem)
